Measured values reported in PubChem BioAssay AID2069 (Sanford-Burnham Center for Chemical Genomics, 2009).
Among all 1,200 compounds or so, about 210 (18%) were called active. No stated cut-off is given here; in the data, active means inhibition above about 30%; inactive means the rest. Only a sample is shown.

Assay: HTRF signal interference by compounds, confirmation, artefact control for SUMOylation inhibitor project, biochemical, uHTS (AID 2069)
Details: HTRF interference counterscreen, fluorescence, at 35 µM, stronger effect = higher value
In the case of COCCNC(=O)c1c(N)n(CCC2=CCCCC2)c2nc3ccccc3nc12, the inhibition is reported as 25.1% (inactive).
In the case of CC1=NN(c2ccccc2)C(=O)/C1=C/c1cccs1, the inhibition is reported as -3.6% (inactive).
In the case of Cc1ccccc1C(=O)Nc1cccc(C(=O)N/N=C/c2cc(Cl)cc([N+](=O)[O-])c2O)c1, the inhibition is reported as -53.5% (inactive).
In the case of Cn1cccc1/C=N/NC(=O)c1sc2cc(Cl)ccc2c1Cl, the inhibition is reported as 15% (inactive).
With COC1=C(Nc2ccccc2)C(=O)c2ccccc2C1=O the inhibition was -14.2% (inactive).
In the case of C=CCn1c(N)c(C(=O)Nc2cccc(C)c2)c2nc3ccccc3nc21, the inhibition is reported as 6.4% (inactive).
For Brc1ccc(C2Nc3cccc4cccc(c34)N2)o1, the inhibition was -8.65% (inactive).
With N#Cc1c(N)n(-c2cccc(C(=O)O)c2)c2nc3ccccc3nc12 the inhibition was 33.5% (active).
With Nc1nnc(-c2cc3c(ccc4ccccc43)oc2=O)s1 the inhibition was 30.1% (active).
In the case of O=C1CC(c2ccco2)CC(O)=C1C=Nc1cc(Cl)ccc1O (stereo unspecified), the inhibition is reported as -2.5% (inactive).
With O=C1C=C(N(CCO)Cc2ccccc2)c2ccccc2C1=O the inhibition was 50.4% (active).
With O=c1[nH]c(=S)[nH]c(O)c1N=Nc1ccc(-c2ccccc2)cc1[N+](=O)[O-] the inhibition was 16.1% (inactive).
With Oc1ccc2ccccc2c1C=Nc1ccc(Cl)cn1 the inhibition was 37.1% (active).
With Cc1ccc(-c2nc3ccccc3o2)cc1NC(=O)c1ccc2c(c1)OCO2 the inhibition was 16.6% (inactive).
With CN(C)S(=O)(=O)c1cc(NC(=O)CNCc2ccccc2)ccc1Cl the inhibition was -6% (inactive).
In the case of CC(=O)N1C(=S)NC(=O)/C1=C1/C(=O)N(CC(=O)Nc2cccc(C)c2)c2ccccc21, the inhibition is reported as 4.65% (inactive).
In the case of COc1cccc(Cn2cccc(NC(=O)NC3CCCCC3)c2=O)c1, the inhibition is reported as -4.4% (inactive).
In the case of COc1cc(OC)cc(-c2nc(-c3ccccc3)no2)c1, the inhibition is reported as -17.7% (inactive).
For COc1ccccc1/C=N/NC(=O)c1ccc(CN2C(=O)c3cccc4cccc2c34)cc1, the inhibition was 48.2% (active).
In the case of CN(C)C=Nc1ccc2nc3c(cc2c1)[nH]c1ccccc13, the inhibition is reported as 53.9% (active).
For C=CCn1c(NC(=O)c2ccccc2Cl)c(C#N)c2nc3ccccc3nc21, the inhibition was 28.9% (inactive).
With O=C(N/N=C/c1cc(Br)cc(Br)c1O)c1ccncc1 the inhibition was 12.4% (inactive).
In the case of Cc1ccc(C(=O)N[C@H](C(=O)Nc2cc(Cl)cc(Cl)c2)C(C)C)cc1, the inhibition is reported as 3.15% (inactive).
In the case of CCC(NC(=O)Nc1ccc(O)cc1)(C(F)(F)F)C(F)(F)F, the inhibition is reported as -9.2% (inactive).
With Cc1cc(C)cc(NC(=S)Nc2cccc3ccccc23)c1 the inhibition was -13.7% (inactive).
In the case of CC1=NN(c2ccc(F)cc2)C(=O)C1C(c1cccc(O)c1)c1c(C)[nH]n(-c2ccc(F)cc2)c1=O (stereo unspecified), the inhibition is reported as -9.8% (inactive).
With O=C1C=C(O)CC(c2ccco2)C1 (stereo unspecified) the inhibition was 5.85% (inactive).
In the case of O=c1nc(Nc2ccc(Br)cc2)sc2ccc([N+](=O)[O-])cc12, the inhibition is reported as -4% (inactive).
For CCC(C)n1c(NC(=O)c2ccccc2)c(C#N)c2nc3ccccc3nc21 (stereo unspecified), the inhibition was 11.8% (inactive).
With S=c1[nH]nc(-c2cc(-c3ccco3)[nH]n2)n1-c1cccc2ccccc12 the inhibition was -16.1% (inactive).
In the case of Cc1cccn2c(=O)c3cc(C(=O)NC4CCCCCC4)sc3nc12, the inhibition is reported as 31.1% (active).
For Cc1cc(C)c(S(=O)(=O)NCC23C=CC(O2)C2C(=O)N(c4ccccc4)C(=O)C23)c(C)c1 (stereo unspecified), the inhibition was -17.5% (inactive).
For CN(CCO)c1nc(N)c2c(N)nc3c(c2c1C#N)CC(=O)N3C1CCCC1, the inhibition was 43.9% (active).
With Cc1ccc(S(=O)(=O)NNC(=S)Nc2c(Cl)cccc2Cl)cc1 the inhibition was -4.65% (inactive).
For O=C(N=Nc1c(O)n(Cc2ccccc2)c2ccccc12)c1cc2ccccc2cc1O, the inhibition was 10.8% (inactive).
In the case of CC(C)N(C(=O)Nc1ccc2nccnc2c1)C(C)C, the inhibition is reported as 31.1% (active).
For COc1ccc(-n2c(NC(=O)c3ccco3)c(C#N)c3nc4ccccc4nc32)cc1, the inhibition was 4.15% (inactive).
For Cc1cc(NC(=O)CSc2nc3cc(C(=O)NCCCOC(C)C)ccc3c(=O)n2Cc2ccco2)no1, the inhibition was 6.6% (inactive).
For CCCCn1c(NS(=O)(=O)c2ccccc2)c(S(=O)(=O)c2ccc(C)cc2)c2nc3ccccc3nc21, the inhibition was 16.1% (inactive).
With CCCCCCC#Cc1cncc(C(=O)NNC(=O)Nc2cc(Cl)cc(Cl)c2)c1 the inhibition was -17% (inactive).
With O=C(Nc1ccccc1-c1nc2ccccc2s1)c1cccnc1Cl the inhibition was 64% (active).
For Cc1ccccc1NC(=O)Cn1c(O)c(N=NC(=O)c2ccccc2O)c2ccccc21, the inhibition was 11.2% (inactive).
With Cc1ccc(NC(=O)Cn2nc(C(=O)Nc3ccc(C)cc3)ccc2=O)cc1 the inhibition was 4.7% (inactive).
For CCc1ccccc1NC(=O)Nc1cccn(Cc2ccccc2F)c1=O, the inhibition was -9.65% (inactive).
With CC(NC(=O)Nc1ccc(O)cc1)(C(F)(F)F)C(F)(F)F the inhibition was 1.45% (inactive).
In the case of CC(=O)C1=C(O)C=C(c2ccco2)CC1c1ccco1 (stereo unspecified), the inhibition is reported as -2.85% (inactive).
For CCOc1cc(C2c3c(oc4ccccc4c3=O)C(=O)N2c2nccs2)ccc1O (stereo unspecified), the inhibition was -2.15% (inactive).
For CCN(CC)CCNS(=O)(=O)c1ccc2c3c(cccc13)C(=O)N2, the inhibition was 47.2% (active).
For CC(C)CNC1=CC(=O)CC(c2ccco2)C1 (stereo unspecified), the inhibition was -0.9% (inactive).
For COCCCNC(=O)c1c(N)n(-c2ccccc2)c2nc3ccccc3nc12, the inhibition was 33.6% (active).
With Cc1c(CC(=O)O)c(=O)oc2c(C)c(OCc3ccc(F)cc3Cl)ccc12 the inhibition was -7.8% (inactive).
With COc1cccc(NC(=S)Nc2cccc3ccccc23)c1 the inhibition was 2.35% (inactive).
With O=C(/C=C/c1cccs1)Nc1scc(-c2ccccc2)c1C(=O)O the inhibition was 26.6% (inactive).
For CCN(CC)S(=O)(=O)c1cc(C)ccc1SC, the inhibition was -1.75% (inactive).
In the case of CC(O)C(=O)N/N=C/c1cccc(Cl)c1Cl (stereo unspecified), the inhibition is reported as -5.5% (inactive).
For COc1cc2c(ccc3cc(OC)c(OC)c(O)c32)cc1O, the inhibition was 24.2% (inactive).
In the case of Cc1ccc(-n2nc(C)c3c2OC(N)=C(C#N)C3c2ccc(C)o2)cc1 (stereo unspecified), the inhibition is reported as -11.4% (inactive).
In the case of COc1ccc(N=C2NC(=O)/C(=C\c3ccco3)S2)cc1, the inhibition is reported as 4.75% (inactive).
In the case of COCCCn1c(C(=O)N2CCOCC2)cc2c(=O)n3ccccc3nc21, the inhibition is reported as 52.1% (active).
With O=C(NN1C(=O)/C(=C/C=C/c2ccco2)SC1=S)c1ccncc1 the inhibition was 16.8% (inactive).
With CC(C)CC(=O)Nc1ccc2oc(-c3cccnc3)nc2c1 the inhibition was 42.5% (active).
